From PubChem
Pf growth 48h: Primary qHTS for delayed death inhibitors of the malarial parasite plastid, 48 hour incubation. P. falciparum luciferase growth in erythrocytes, 48 h. Potency, µM (doses to about 28.7 µM), usual class: inhibitors. actives 5.9% (n = 310,000). AID 504832, 2011
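Luciferase-expressing parasites in RBCs, 2% Hct / 0.1% parasitemia final; RPMI 1640 + 0.5% Albumax; 37 C, 5% CO2, one generation; luminescence read-out, lower signal = inhibition.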
Marburg entry inh: qHTS for inhibitors of binding or entry into cells for Marburg Virus. Marburg virus pseudotyped entry inhibition, cell reporter. Potency, µM (highest dose often 37.8 µM), actives largely listed as inhibitors. actives 1.8% (n = 300,000). AID 540276, 2011; calls by dose curve; tested in HEK293 cells
Shiga inhibitor: A qHTS for Small Molecule Inhibitors of Shiga Toxin | actives 9.2% (n = 290,000) | inhibition, % at 38.7 µM | Vero cells, Shiga toxin protein synthesis inhibition reporter | AID 2315, 2010; in the data active = inhibition mostly above about 28%, no sharp cut-off; inactive = mostly below about 43%
Cycloheximide cs: Cycloheximide Counterscreen for Small Molecule Inhibitors of Shiga Toxin; actives 12% (n = 300,000); AID 2314, 2010; cell reporter, cycloheximide protein synthesis inhibition counterscreen; max response, %; in the data active = max response mostly above about 13%, no sharp cut-off; inactive = mostly below about 14%; note: read at 38.3 µM for the half of the compounds with a filed dose
LASV entry inh: qHTS for Inhibitors of binding or entry into cells for Lassa Virus. actives 1.2% (n = 300,000). Potency, µM (top dose mostly 37.9 µM), most hits filed as inhibitors. Lassa virus pseudotype entry inhibition, cell reporter; calls by dose curve; tested in HEK293 cells; note: nearly all actives have a fitted effect of over 50% in size
Pf growth 96h: Primary qHTS for delayed death inhibitors of the malarial parasite plastid, 96 hour incubation. P. falciparum luciferase reporter growth, 96 h. Potency, µM (doses to about 28.7 µM), usual class: inhibitors. actives 6.9% (n = 320,000). AID 504834, 2011
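P. falciparum expressing integrated firefly luciferase, in erythrocytes at 2% hematocrit, 0.05% parasitemia, incubated with compounds 96 h at 37 C, 5% CO2. Growth inhibition read as loss of luminescence; two-generation exposure targets delayed-death apicoplast inhibitors.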
A number is an active result; n = inactive; u = inconclusive; x = no result given; [ ] = remark or other dose. Sampled rows, rich in hits. Any-hit rate of the full collection: about 19%. Unless noted, calls come from the whole dose curve; as a rule, active = well fitted inhibition curve with a large enough effect; inconclusive = small, poorly fitted or top-dose-only effect, or another doubt; inactive = no such curve, though single readings can be large or run the other way.

SMILES | Pf growth 48h | Marburg entry inh | Shiga inhibitor | Cycloheximide cs | LASV entry inh | Pf growth 96h
O=C(Nc1nnc(C2CC2)s1)c1cc2ccccc2o1 | n | u | x | x | u | n
COC(=O)N/N=C/c1ccc(-c2ccc(C)c(Cl)c2)o1 | n | u | n | 16 | n | u
COc1ccc(CNS(=O)(=O)c2ccc(-c3ccc(=O)[nH]n3)o2)cc1 | n | x | n | n | x | n
CC(=O)Nc1ccc(N2C(=O)c3cccc4c(O)ccc(c34)C2=O)cc1 | n[0.00184 µM] | x | n | n | x | n
COc1ccc(C)cc1NC(=O)c1cc(S(=O)(=O)N2CCCCC2)c[nH]1 | x | x | x | x | n | x
Cc1ccc(NC(=S)NC(NC(=O)c2ccccc2)C(Cl)(Cl)Cl)c(C)c1 (stereo unspecified) | 10µM | u | n | n | u | u
NC(=O)c1ccccc1NC(=O)C1CCCO1 (stereo unspecified) | n | u | n | n | n | 10µM
c1ccc(SCc2cn(C[C@H]3CC[C@@H]([C@@H]4CC[C@H](Cn5cc(CSc6ccccc6)nn5)O4)O3)nn2)cc1 | n | x | n | n | x | 14.7µM
O=C(N/N=C/c1cccnc1)c1cc(-c2ccc(Br)cc2)nc2ccccc12 | n | u | n | n | u | n
O=C(NCc1ccco1)c1sc2cc(F)ccc2c1Cl | n | n | 86 | 39 | n | 15µM
S=C(NCCc1ccccc1)NN=C1CCCCCC1 | n | n | 78 | 54 | n | u
O=C(CCN1CCCC1)Nc1cccc(Br)c1 | n | n | n | n | n | x
O=C(CS(=O)(=O)c1c[nH]c2ccccc12)N1CCCc2ccccc21 | n | n | n | n | x | n
COc1ccc(CCNC(=O)c2ccc3c(c2)N(Cc2ccc(C)cc2)CCS3)cc1OC | 10.4µM | u | n | n | u | n
COC(=O)CCCC1=CC2=CC(=O)C(C)(OC(=O)c3cccs3)C(=O)C2=CN1c1ccc(OC)cc1 (stereo unspecified) | 6.6µM | u | n | n | x | 13µM
COc1ccc(C(=O)/C=C/Nc2ccc(S(=O)(=O)Nc3nc(C)cc(C)n3)cc2)cc1OC | n | n | n | 16 | u | u
COc1ccc(NC(=O)CCc2nc3c(C)nn(-c4ccc(C)cc4)c3n(C)c2=O)cc1 | x | x | x | x | n | x
Cc1ccc(/C=N/NC(=O)c2cccc([N+](=O)[O-])c2)o1 | n | n | n | n | n | u
Cc1ccc(C(=O)CSc2nnc(-c3c[nH]c4ccccc34)o2)cc1 | n | u | n | n | u | n
CCNc1nc(Cl)nc(N(NC(C)=O)C(C)CC)n1 (stereo unspecified) | x | u | n | n | n | n
CN(C)c1ccc(C(CNC(=O)c2ccco2)N2CCCC2)cc1 (stereo unspecified) | n | x | 48 | n | x | n
CCn1c(SCC(=O)N2c3ccccc3CCc3ccccc32)nnc1-c1ccc(OC)cc1 | 4.1µM | n | n | n | n | 9.3µM
COc1ccc2nc(N/C(N)=N/C(=S)Nc3cccc(C)c3)nc(C)c2c1 | u | u | n | n | n | n
Cc1cc(C)cc(Nc2ncc3c(n2)CCCC3=O)c1 | n | u | n | 17 | u | x
Cc1ccc(S(=O)(=O)N2CCN(C(=O)C3CC(=O)N(c4ccc5c(c4)OCCO5)C3)CC2)cc1 (stereo unspecified) | n | x | x | x | x | u
SMILES | Pf growth 48h | Marburg entry inh | Shiga inhibitor | Cycloheximide cs | LASV entry inh | Pf growth 96h
CC1=NN(c2ccccc2)C(=O)/C1=C/c1ccc(Cl)cc1 | n | x | n | n | x | u
COc1cccc(C(=O)NC(C)c2cccc3ccccc23)c1OC (stereo unspecified) | n | 5.6µM | n | n | u | u
Clc1ccc(CCNc2ncnc3c2c(-c2ccccc2)cn3-c2ccccc2)cc1 | x | x | x | x | n | x
COc1ccc(N(CC(=O)Nc2cc(C)cc(C)c2)S(=O)(=O)c2ccccc2[N+](=O)[O-])c(OC)c1 | u | n | n | n | n | 8.28µM
COc1cccc(C(=O)N2CCOCC2)c1OC | n | n | n | n | u | u
Cc1ccc(NC(NC(=O)OCCn2c([N+](=O)[O-])cnc2C)C(Cl)(Cl)Cl)cc1 (stereo unspecified) | 5.2µM | n | n | n | n | u
O=c1[nH]c(SCCOc2ccccc2F)nc2ccccc12 | n | u | 61 | 33 | n | u
